{
  "source": "PubChem BioAssay (NCATS)",
  "note": "Inconclusive results are not listed. A number with no mark means an inactive call. The source made the active and inactive calls. Calls come from the whole dose curve; as a rule, active = well fitted inhibition curve with a large enough effect; inconclusive = small, poorly fitted or top-dose-only effect; inactive = flat fitted curve, though single readings scatter. % is set by controls: 0 for no effect and ±100 for the full control effect.",
  "data": [
    {"molecular_target": "Glutathione peroxidase 1 (Homo sapiens) (UniProt P07203)", "sequence (P07203 whole entry, looked up)": "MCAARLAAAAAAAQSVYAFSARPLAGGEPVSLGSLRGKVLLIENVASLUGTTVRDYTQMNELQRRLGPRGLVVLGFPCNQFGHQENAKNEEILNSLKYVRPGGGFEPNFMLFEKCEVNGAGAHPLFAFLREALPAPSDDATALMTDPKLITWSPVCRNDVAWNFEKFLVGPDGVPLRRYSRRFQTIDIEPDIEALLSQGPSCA", "assay": "Primary qHTS Assay for Inhibitors of Recombinant Selenoprotein Glutathione Peroxidase 1 (GPX1) (AID 1845191); note: nearly all actives have a fitted effect of over 65% in size", "details": "recombinant GPX1, GR-coupled NADPH fluorescence, 15 min; series mostly up to 48.8 µM; activity, negative = inhibition: at the top concentration", "excerpt": "Assay Provider: Elias S.J. Arner MD PhD.\nDepartment of Medical Biochemistry and Biophysics\nKarolinska Institutet, Solna, Stockholm, Sweden\nSelenoprotein glutathione peroxidases (GPX), like the ubiquitously expressed GPX1 and the ferroptosis modulator GPX4, enact their antioxidant activities by reducing hydroperoxides using glutathione. […] GPX1 and GPX4 inhibitors have thus shown promise as anti-cancer agents. Existing inhibitors are often promiscuous, or modulate GPX activity only indirectly, so novel direct inhibitors identified through screening against GPX1 and GPX4 could be valuable. Here, we developed optimized glutathione reductase (GR)-coupled GPX assays for the biochemical high-throughput screen (HTS) of almost 12,000 compounds with known mechanisms of action. Initial hits were triaged using a GR counter-screen, assessed for isoform specificity using a separate GPX2 assay, and were assessed for general selenocysteine-targeting activity using a thioredoxin reductase (TXNRD1) assay. With this suite of assays, we identified novel GPX1/GPX2- and GPX4-specific inhibitors and can here present a validated pipeline for future discovery research for selenoprotein-targeting agents.\nSEQUENCE No. (e.g., 1, 2, 3, etc.); […] (e.g., Cells, Incubation, Reagent, etc.); VALUE; DESCRIPTION.\n1; Reagent 1; 3 uL; GPx1 enzyme or no enzyme control in 1536-well, black, solid Greiner assay plate.\n2; Compound; 25 nL; Kalypsis pin tool (Wako USA) equipped with a 1536-well pin head.\n3; Incubation; 30 min; room temperature.\n4; Reagent 2; 1 uL; 10 nM GPX1, 1 mM GSH, 0.5 mM CHP, 0.5 mM NADPH, 100 nM GR, 0.01% BSA substrate\n5; Detection; Fluorescence; ViewLux microplate reader, excitation 340 nm and emission 450 nm.\n6; Incubation; 15 min; room temperature.\n7; Detection; Fluorescence; ViewLux microplate reader, excitation 340 nm and emission 450 nm.\nNOTES (numbers refer to Sequence numbers above)\n1. 3 uL of 16.66 nM GPX1 and 0.016% BSA in assay buffer (50 mM Tris-HCl, 2 mM EDTA (pH 7.5), 150 mM NaCl) was added to columns 3-48 of 1536-well assay plates using a BioRAPTR Flying Reagent Dispenser (Let's Go Robotics (LGR), Carlsbad, CA). A no-enzyme control (0.01% BSA in TES assay buffer) was added to columns 1-2.\n2. 25 nL of test compounds and DMSO controls were added to each well with a pin tool (Kalypsys).\n3. The assay plates were incubated for 30 minutes at room temperature.\n4. 1 uL of master mix (500 nM glutathione reductase (GR), 5 mM reduced glutathione (GSH), 2.5 mM NADPH in assay buffer) was added. 1 uL of cumene hydroperoxide (CHP) ([2.5 mM] in 50% EtOH) was then added within 5 minutes to initiate the reaction. Final concentrations were: 10 nM GPX1, 1 mM GSH, 0.5 mM CHP, 0.5 mM NADPH, 100 nM GR, 0.01% BSA.\n5. Initial fluorescence readout (t=0) at 340/450 nm was measured using a ViewLux multimodal detector (PerkinElmer, Waltham, MA).\n7. Endpoint fluorescence readout (t=15) at 340/450 nm was measured 15 min after room temperature incubation.", "units": {"activity, negative = inhibition": "%"}, "values": [
      {"smiles": "COc1cc(C)nc(-n2nc(C)cc2OC)n1", "activity, negative = inhibition": -12.2},
      {"smiles": "NS(=O)(=O)c1cc2c(cc1Cl)NC(CC1CCCC1)NS2(=O)=O", "note": "(stereo not given)", "activity, negative = inhibition": -20.3},
      {"smiles": "O=C1C(=O)c2ccccc2C(O)=C1C1CCC(c2ccc(Cl)cc2)CC1", "note": "(stereo not given)", "activity, negative = inhibition": -29.9},
      {"smiles": "O=C1[C@H](CC[C@H](O)c2ccc(F)cc2)[C@@H](c2ccc(O)cc2)N1c1ccc(F)cc1", "Potency": "inactive"},
      {"smiles": "CCC1Nc2cc(Cl)c(S(N)(=O)=O)cc2S(=O)(=O)N1", "note": "(stereo not given)", "activity, negative = inhibition": 4.1},
      {"smiles": "CN1CCc2cccc3c2[C@H]1Cc1ccc(O)c(O)c1-3", "activity, negative = inhibition": -17.3},
      {"smiles": "C=C[C@H]1CN2CC[C@H]1C[C@@H]2[C@@H](O)c1ccnc2ccc(OC)cc12", "Potency": "inactive"},
      {"smiles": "C[N+]12CCC(CC1)C(OC(=O)C(O)(c1ccccc1)c1ccccc1)C2", "note": "(stereo not given)", "activity, negative = inhibition": 4.57},
      {"smiles": "CCc1oc2ccccc2c1C(=O)c1cc(I)c(O)c(I)c1", "activity, negative = inhibition": -11.1},
      {"smiles": "CNCCc1ccccn1", "activity, negative = inhibition": -3.89},
      {"smiles": "CC(C)Nc1cccnc1N1CCN(C(=O)c2cc3cc(NS(C)(=O)=O)ccc3[nH]2)CC1", "activity, negative = inhibition": -25.9},
      {"smiles": "CN(C)CCOC(=O)C(c1ccccc1)C1(O)CCCC1", "note": "(stereo not given)", "outcome": "inactive"},
      {"smiles": "Cc1ccc(O)c([C@H](CCN(C(C)C)C(C)C)c2ccccc2)c1", "Potency": "inactive"},
      {"smiles": "CC[N+](C)(CC)CCOC(=O)C(O)(c1ccccc1)C1CCCCC1", "note": "(stereo not given)", "outcome": "inactive"},
      {"smiles": "NS(=O)(=O)Cc1noc2ccccc12", "activity, negative = inhibition": -4.71},
      {"smiles": "NC(=O)c1ccccc1O", "activity, negative = inhibition": -5.89},
      {"smiles": "CCOc1cc(OCC)c(C(=O)CCC(=O)O)cc1OCC", "outcome": "inactive"},
      {"smiles": "CCOC(=O)[C@H](CCc1ccccc1)N[C@@H](C)C(=O)N1[C@H](C(=O)O)C[C@@H]2CCC[C@@H]21", "Potency": "inactive"},
      {"smiles": "CCN(CC)CCOC(=O)C(Cc1cccc2ccccc12)CC1CCCO1", "note": "(stereo not given)", "activity, negative = inhibition": 1.28},
      {"smiles": "CCOCCn1c(N2CCCN(C)CC2)nc2ccccc21", "activity, negative = inhibition": -12.5},
      {"smiles": "CCCCC(CC)CN1CN(CC(CC)CCCC)CC(C)(N)C1", "note": "(stereo not given)", "outcome": "inactive"},
      {"smiles": "CN(C)CCOC(c1ccc(Cl)cc1)c1ccccn1", "note": "(stereo not given)", "activity, negative = inhibition": -17.6},
      {"smiles": "C[C@@]12C(=O)OC(=O)[C@]1(C)C1CCC2O1", "activity, negative = inhibition": -19.4},
      {"smiles": "Nc1ccc(C(=O)NCC(=O)O)cc1", "activity, negative = inhibition": 3.55},
      {"smiles": "COc1ccc(CN(CCN(C)C)c2ncccn2)cc1", "activity, negative = inhibition": -9.88},
      {"smiles": "CCN1CCCC(OC(=O)C(c2ccccc2)c2ccccc2)C1", "note": "(stereo not given)", "outcome": "inactive"},
      {"smiles": "CCCCCCCCCCC[C@@H](C[C@@H]1OC(=O)[C@H]1CCCCCC)OC(=O)[C@H](CC(C)C)NC=O", "Potency": "inactive"},
      {"smiles": "CCOC(=O)[C@H](CCc1ccccc1)N[C@@H](C)C(=O)N1[C@H](C(=O)O)C[C@H]2CCCC[C@@H]21", "Potency": "inactive"},
      {"smiles": "CC(=O)OCC(=O)[C@H]1CC[C@H]2[C@@H]3CCC4=CC(=O)CC[C@]4(C)[C@H]3CC[C@]12C", "activity, negative = inhibition": -3.25},
      {"smiles": "C#C[C@]1(O)CC[C@H]2[C@@H]3CCC4=CC(=O)CC[C@@H]4[C@H]3CC[C@@]21CC", "activity, negative = inhibition": 3.5},
      {"smiles": "CCC1NC(=O)c2cc(S(N)(=O)=O)c(Cl)cc2N1", "note": "(stereo not given)", "activity, negative = inhibition": -22.2},
      {"smiles": "COc1cc(NS(=O)(=O)c2ccc(N)cc2)ncn1", "activity, negative = inhibition": -20.2},
      {"smiles": "CC(CNC1CCCCC1)OC(=O)c1ccccc1", "note": "(stereo not given)", "activity, negative = inhibition": 4.2},
      {"smiles": "CC(O)Cn1cnc2c1c(=O)n(C)c(=O)n2C", "note": "(stereo not given)", "outcome": "inactive"},
      {"smiles": "FC(F)(F)C(F)(F)C(F)(F)C(F)(F)C(F)(F)C(F)(F)C(F)(F)C(F)(F)Br", "activity, negative = inhibition": -4.74},
      {"smiles": "CCOc1ccccc1C(N)=O", "outcome": "inactive"},
      {"smiles": "CCc1nn(CCCN2CCN(c3cccc(Cl)c3)CC2)c(=O)n1CCOc1ccccc1", "outcome": "inactive"},
      {"smiles": "COc1cc(O)c(C(=O)c2ccccc2)cc1S(=O)(=O)O", "activity, negative = inhibition": -4.77},
      {"smiles": "Nc1nc(-c2ccccc2)c(Br)c(=O)[nH]1", "activity, negative = inhibition": -12.5},
      {"smiles": "CCCc1ncc(C[n+]2ccccc2C)c(N)n1", "activity, negative = inhibition": -6.84}
    ]}
  ]
}
